What was measured:
Assay in all cases: PBM binding z-score (relative to random genomic background probes); higher = stronger binding; sequences stand for … in GC…GCGATTGACAGCGTAGAATGAAGG
[1] = test system: FXR:RXRa (NR concentration 270 nM, RXRa partner concentration 90 nM)
In short: (§1)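 Regression normalization was applied to scanned fluorescence from custom Agilent 4×180K protein-binding microarrays. Before scanning, arrays were incubated 1 h with ligand-free nuclear receptor dimers, and binding was detected with antibodies against each partner (one per run). Binding z-scores use the random background probes as reference.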

[2] = test system: LXRa:RXRa (NR concentration 270 nM, RXRa partner concentration 90 nM)
In short: as §1

[3] = test system: LXRa homodimer (NR concentration 270 nM)
In short: as §1

[4] = test system: LXRb:RXRa (NR concentration 270 nM, RXRa partner concentration 90 nM)
In short: as §1

[5] = test system: LXRb homodimer (NR concentration 270 nM)
In short: as §1

[6] = test system: PPARa:RXRa (NR concentration 270 nM, RXRa partner concentration 90 nM)
In short: as §1

[7] = test system: PPARg:RXRa (NR concentration 180 nM, RXRa partner concentration 90 nM)
In short: as §1

[8] = test system: PPARg:RXRa 270nM:90nM, anti-RXR (NR concentration 270 nM, RXRa partner concentration 90 nM)
In short: as §1

[9] = test system: PPARg:RXRa 30nM:10nM, anti-RXR (NR concentration 30 nM, RXRa partner concentration 10 nM)
In short: as §1

[10] = test system: PPARg:RXRa 90nM:30nM, anti-RXR (NR concentration 90 nM, RXRa partner concentration 30 nM)
In short: as §1

[11] = test system: PPARg:RXRa DBDmut IVT, anti-RXR (DBD mutation: RXRa K156A/R161A, NR concentration 270 nM, RXRa partner concentration 90 nM)
In short: as §1

[12] = test system: PPARg:RXRa IVT, anti-PPARg (NR concentration 270 nM, RXRa partner concentration 90 nM)
In short: as §1

[13] = test system: PPARg DBDmut:RXRa IVT, anti-PPARg (DBD mutation: PPARg1 K132A/R137A, NR concentration 270 nM, RXRa partner concentration 90 nM)
In short: as §1

[14] = test system: PPARg DBDmut IVT, anti-PPARg (DBD mutation: PPARg1 K132A/R137A, NR concentration 270 nM)
In short: as §1

[15] = test system: PPARg homodimer (NR concentration 180 nM)
In short: as §1

[16] = test system: PXR:RXRa (NR concentration 270 nM, RXRa partner concentration 90 nM)
In short: as §1

[17] = test system: PXR homodimer (NR concentration 270 nM)
In short: as §1

[18] = test system: RARa:RXR (NR concentration 270 nM, RXRa partner concentration 90 nM)
In short: as §1

[19] = test system: RARa homodimer (NR concentration 270 nM)
In short: as §1

[20] = test system: RARb:RXRa (NR concentration 270 nM, RXRa partner concentration 90 nM)
In short: as §1

Sequence	PBM binding z-score [1]	PBM binding z-score [2]	PBM binding z-score [3]	PBM binding z-score [4]	PBM binding z-score [5]	PBM binding z-score [6]	PBM binding z-score [7]	PBM binding z-score [8]	PBM binding z-score [9]	PBM binding z-score [10]	PBM binding z-score [11]	PBM binding z-score [12]	PBM binding z-score [13]	PBM binding z-score [14]	PBM binding z-score [15]	PBM binding z-score [16]	PBM binding z-score [17]	PBM binding z-score [18]	PBM binding z-score [19]	PBM binding z-score [20]
CGAACGAGGGCATGCGTTGATAGCAAATGCCGAT	0.569	0.207	-0.45	0.0933	-0.834	1.12	0.923	0.579	-0.693	0.0948	2.51	1.72	-0.297	-0.501	0.165	0.344	-0.453	0.5	-0.165	1.95
CGAACTAGGTCAGGGACAGTGAATCTCCGCACGC	1.19	0.726	-0.107	0.458	-0.639	3.59	5.89	4.71	2.38	4.17	7.43	7.24	1.27	0.491	0.781	0.326	-0.0952	0.867	-0.305	3.18
CCTTACGGGTCGAGGTTATAGCACGGGTGGTACG	1.26	1.27	-0.211	0.916	-0.417	2.42	0.822	1.01	-0.146	0.242	-0.517	0.508	-0.109	-1.51	1.53	1.11	0.209	1.61	-0.219	1.97
TAGCCTAGGTCATTCAGGTGCCAGTATAGAAAGC	4.93	3.74	0.777	2.77	0.913	3.55	1.87	2.27	0.493	1.54	1.57	2.83	0.483	-0.0925	1.13	2.17	0.327	2.34	-0.175	3.6
CCTATTTGTTGACCATAAGGGCAACCGAAGCTCG	0.863	0.511	0.84	0.696	1.12	0.847	0.437	0.529	0.245	0.342	0.427	0.84	0.694	0.679	1.94	1.09	0.998	1.35	1.45	1.72
ATCTCTAGGTAAAGTCCAGTGAAAGATCGATAGA	0.403	0.465	0.0712	-0.241	1.11	0.175	0.232	0.48	0.421	0.165	2.45	1.54	1.13	0.971	0.584	-0.13	0.187	-0.113	0.971	0.414
GCAGACAGGTGAAACGAAGGTAACTCAGGGTGGC	0.0182	0.296	-0.444	0.0431	-1.08	0.924	0.836	0.16	-0.263	-0.133	0.963	0.555	0.0896	-0.484	-0.228	0.0362	-0.595	0.681	-0.536	0.818
CCTAGTTGGTCACGGTCACACACGCTATAGGTAC	0.611	0.906	1.21	0.81	0.982	0.843	1.61	1.34	0.766	0.795	2.6	3.1	1.29	1.48	1.79	0.642	0.636	0.844	1.66	2.53
ACTAGCAGGCCAAGTTTGGGGCACTCAAACAAAG	-0.415	-0.546	-0.667	-0.397	-1.03	-0.148	-0.208	-0.509	-0.663	-0.441	0.771	0.921	-0.182	-0.0456	-0.843	-0.333	-0.763	0.00988	-0.881	0.744
GTACCAAGCTGAATAGGTCGTTGATGAGTAGGCG	-0.533	-0.288	-0.35	-0.237	-1.03	0.192	0.271	0.0324	-0.305	-0.334	-0.646	-0.114	-1.16	-0.822	-1.1	-0.255	-0.471	0.235	-0.336	0.0822
CGTCAAAGTTCAAGGTAACGTAACAGAAAGCAGC	6.65	5.73	2.59	3.46	1.01	4.81	4.45	5.18	2.02	3.97	0.893	2.47	1.4	0.701	2.19	4.2	2.44	3.28	1.04	5.17
CGTCAAAGTTCAAGATAACGTAACAGAAAGCAGC	6.13	5.32	2.94	3.5	1.64	4.45	4.44	4.96	2.17	3.75	0.612	1.57	1.5	1.52	3.29	4.2	3.04	3.35	2.34	4.9
CGTCCAAGGTCAAAGTCAGTGAAAGAGACTCGAA	7.61	5.36	0.709	4.03	1.64	5.87	5.41	5.32	1.82	4.19	3.22	3.56	-0.516	-0.183	2.62	3.72	0.349	4.01	1.36	5.14
AATAGCAGGCCAAGTTTGGGTCACTCAAACAAAG	0.16	0.399	-0.166	0.913	-0.947	1.72	0.314	0.478	-0.511	0.171	1.2	1.95	-0.692	-0.417	0.551	1.05	-0.42	1.79	-0.848	1.98
ATCGAAAGCTCGAAGGTGAGTATACCCACCCGAA	-0.601	-0.626	-0.677	-0.458	-0.832	-0.531	0.476	-0.226	-0.209	-0.372	-0.94	-0.157	0.15	-0.14	-1.31	-0.547	-0.343	-0.558	-0.499	0.055
TCTCCGAGGACACGAAGGTCAGAGCTTTCCAGAG	1.91	0.842	0.15	0.919	-0.353	2.09	0.489	1.61	2.34	2	1.19	1.32	-0.386	-0.524	1.23	2.1	1.31	2.06	-0.358	3.54
CTCGAAAGGTCGGTTGAGGTTAGTATACGGATAA	3.06	2.88	0.205	1.97	0.0146	2.81	0.316	1.21	0.186	0.845	-0.0127	0.923	0.234	-0.683	1.47	4.96	0.435	3.04	0.202	3.06
ATCGAAAGGGCGAAGGTGAGTATACCCACCCGAA	0.199	0.432	-0.538	0.0351	-0.165	1.72	1.93	2.33	0.766	1.93	-0.906	0.809	0.146	-0.234	1.04	0.359	-0.166	1.03	-0.384	1.94
ATCGAAAGGTCGTGGGGTGAGTATACAGAAAGGC	6.2	4.88	0.955	4.76	2.35	5.78	5.25	5.38	2.16	3.9	1.35	2.93	1.62	1.78	2.39	4.24	1.2	4.98	2.03	4.47
TATACCGGGTCAAAGGCCAGAGTACGAATGTCGA	5.68	5.19	1.56	3.95	1.32	6.35	8.61	7.39	6.12	7.45	2.58	5.47	0.885	1.2	2.12	3.61	0.647	4.89	0.935	3.88
CCTTACGGGTCACCGACAGGTTATAGCATTTGGA	6.22	4.88	0.46	3.96	-0.223	5.69	6.3	5.64	2.16	4.6	2.51	4.22	0.292	0.016	3.32	4.11	-0.087	5.27	0.277	4.52
CCGACTGGGGCATAAGCTTACCATAAGCCAGCCC	-0.673	-0.689	-0.589	-0.747	-1.15	-0.16	0.765	1.04	-0.348	0.228	2.59	1.57	-1.09	-1.16	-0.394	-0.775	-0.649	-0.694	-0.632	-0.11
ATCTCTAGGTAAAGATAGATCAGTGAATGCAAAT	0.447	0.581	0.166	0.000708	0.387	0.00369	0.763	0.278	0.36	0.457	1.89	1.61	0.429	1.24	-0.283	-0.396	0.0363	-0.0575	1.14	-0.27
TCGAGTAGGTTAGTGGCATTCAGAATGGCGTCGA	-0.429	-0.347	-0.383	-0.122	-1.05	0.197	-0.294	0.534	0.972	0.858	2.03	1.11	-1.08	-0.671	0.509	-0.288	-0.134	-0.0955	-0.37	0.0922
AATACAGGGTCATCGCAGGCCAGAGTACGCACAG	7.15	6.19	2.29	4.62	1.25	5.93	6.6	6.2	2.73	4.39	2.75	4.33	1.54	0.985	1.94	5.07	0.737	4.69	1.07	4.45
TCTATAAGTTGAAGGGCAACCGACGAGTCCGTTT	0.654	0.764	-0.0358	0.57	0.00788	1.27	0.844	2.82	3.72	3.29	2.03	0.839	0.713	0.947	0.68	0.812	0.652	0.558	0.192	1.93
TCGAGGAGGTTAGTCGGGGCATTCAGCCAACATA	0.421	0.675	-0.136	1.21	-0.337	1.43	-0.118	0.893	1.23	0.779	1.28	0.923	-0.713	-1.04	0.777	1.05	0.348	0.897	-0.313	1.01
ATCTCTAGGTGAGACTCAGTTCAGTGAAGAACGC	0.247	0.206	0.00794	0.271	0.0417	0.953	0.798	0.846	0.146	0.412	4.55	3.85	0.96	-0.0812	-0.0769	1.31	0.653	0.361	0.0758	0.707
